Only some compounds are listed: those with a hit (about 5.7% of all), similar ones and a draw of the others.
HP1b binding inh = inhibitors of HP1-beta chromodomain binding to methylated histone tails; AlphaScreen HP1-beta / biotin-H3K9me3 peptide binding; Potency, µM (series often up to 114 µM), for inactives: at the top dose activity change, negative = inhibition, hits mostly inhibitors; 390,000 compounds, 0.56% hits; AID 540317; further: potency means the concentration at half of the fitted maximal effect; nearly all actives have a fitted effect of over 70% in size
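Compound inhibition of the preformed complex between 50 nM HP1-beta and 50 nM biotinylated H3K9me3 peptide was read by AlphaScreen. Buffer was PBS pH 7.4 with 0.01% Tween-20. Incubations ran 30 min at room temperature, with 10 ug/mL donor/acceptor beads.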
L3MBTL1 inh = L3MBTL1 (human) inhibition; Q9Y468; AlphaScreen L3MBTL1–H3K9me1 peptide binding; Potency, µM (top dose mostly 57.1 µM), for inactives: at the highest dose activity, negative = inhibition, actives largely listed as inhibitors; 230,000 compounds, 0.66% hits; AID 485360; further: potency means the concentration at half of the fitted maximal effect; on the % scale 0 is the no-effect control and ±100 the full control effect; nearly all actives have a fitted effect of over 60% in size
Target sequence (Q9Y468 whole entry, looked up): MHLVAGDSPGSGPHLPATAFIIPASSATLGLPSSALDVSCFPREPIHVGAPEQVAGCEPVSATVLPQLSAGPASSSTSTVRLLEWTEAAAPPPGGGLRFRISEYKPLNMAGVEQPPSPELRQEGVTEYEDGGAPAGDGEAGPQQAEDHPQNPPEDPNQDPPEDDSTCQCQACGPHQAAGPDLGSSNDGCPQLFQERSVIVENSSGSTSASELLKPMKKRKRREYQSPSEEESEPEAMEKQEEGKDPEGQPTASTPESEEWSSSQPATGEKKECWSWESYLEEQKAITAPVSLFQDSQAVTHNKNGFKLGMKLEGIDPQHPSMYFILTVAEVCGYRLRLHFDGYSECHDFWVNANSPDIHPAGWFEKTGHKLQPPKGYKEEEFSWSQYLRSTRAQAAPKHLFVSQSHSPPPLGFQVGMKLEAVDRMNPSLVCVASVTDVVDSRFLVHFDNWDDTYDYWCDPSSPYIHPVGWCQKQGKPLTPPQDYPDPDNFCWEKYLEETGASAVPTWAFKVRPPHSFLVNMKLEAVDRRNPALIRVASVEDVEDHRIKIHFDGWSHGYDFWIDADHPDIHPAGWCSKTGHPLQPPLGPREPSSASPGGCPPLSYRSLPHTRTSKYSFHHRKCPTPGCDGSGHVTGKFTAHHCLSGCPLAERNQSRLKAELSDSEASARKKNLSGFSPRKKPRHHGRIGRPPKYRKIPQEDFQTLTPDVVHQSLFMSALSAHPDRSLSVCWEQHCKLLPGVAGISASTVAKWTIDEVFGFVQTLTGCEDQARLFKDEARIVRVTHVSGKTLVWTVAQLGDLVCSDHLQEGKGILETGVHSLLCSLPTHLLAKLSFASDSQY
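AlphaScreen proximity signal between nickel-chelate acceptor and streptavidin donor beads (final 10 ug/mL) reports binding of 50 nM L3MBTL1 to 75 nM biotin-H3 K9me1 peptide; complex incubated with compounds 30 min at room temperature; cefsulodin titration as control.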
JMJD2A Tudor inh = blocks the human JMJD2A Tudor domain | AlphaScreen JMJD2A-Tudor / H3K4me3 peptide binding | Potency, µM (doses to about 114 µM), without a hit: at the highest dose activity change, negative = inhibition, actives largely listed as inhibitors | 390,000 compounds, 4.4% hits | AID 504339; further: potency means the concentration at half of the fitted maximal effect; on the % scale 0 is the no-effect control and ±100 the full control effect; nearly all actives have a fitted effect of over 50% in size
BAZ2B inh = blocks human BAZ2B; Q9UIF8; AlphaScreen BAZ2B-H3K14Ac peptide displacement; Potency, µM (series often up to 114 µM), without a hit: top-dose activity change, negative = inhibition, actives largely listed as inhibitors; 360,000 compounds, 4.4% hits; AID 504333; further: potency means the concentration at half of the fitted maximal effect; on the % scale 0 is the no-effect control and ±100 the full control effect; nearly all actives have a fitted effect of over 60% in size
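AlphaScreen displacement: compounds (up to 110uM) incubated 30 min at room temperature with a preformed 50 nM BAZ2B/50 nM biotinylated H3K14Ac peptide complex in PBS pH 7.4 with Tween-20. Donor and acceptor beads at 10 ug/mL final added, 20 min light-protected before reading.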
PI5P4K alpha inh = PI5P4K alpha (human) kinase inhibition; P48426; PI5P4Kalpha enzyme, ADP-Glo luminescence, 60 min; active compounds read low; max response, %; 330,000 compounds, 1.2% hits; AID 652105; active means max response of -50% or lower; inconclusive means between -30% and -50%; inactive means -30% or higher; further: value at the top dose of about 77 µM; on the % scale 0 is the no-effect control and ±100 the full control effect
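Compounds were pin-transferred onto PI5P4Kalpha and substrate in HEPES pH 7.4 buffer with EGTA, CHAPS and 5% DMSO. ATP (5 microM final) started the reaction, which ran 60 minutes at room temperature before ADP-Glo detection.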
KDM4E inh = JMJD2E (human) inhibition | AID 2147 | 230,000 compounds, 1.6% hits | B2RXH2 | JMJD2E catalytic domain, FDH-coupled NADH fluorescence (FDH is formaldehyde dehydrogenase) | Potency, µM (top dose mostly 57.1 µM), for inactives: at the top dose activity change, negative = inhibition, usual class: inhibitors; active means well fitted inhibition curve with a large enough effect, not every such curve was filed as active; inconclusive means small, poorly fitted or top-dose-only effect, or another doubt; inactive means no such curve, though single readings can be large or run the other way;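 further: potency means the concentration at half of the fitted maximal effect; 0% = wells with enzyme and -100% = buffer wells without enzyme; nearly all actives have a fitted effect of over 50% in size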
* = called active by the depositor; u = inconclusive; x = no result given; [ ] = dose if it differs, or a comment. Unless noted, the call rests on the fitted dose curve; in most records, active means well fitted inhibition curve with a large enough effect; inconclusive means small, poorly fitted or top-dose-only effect; inactive means no such curve, though single readings can be large or run the other way.

SMILES | HP1b binding inh | L3MBTL1 inh | JMJD2A Tudor inh | BAZ2B inh | PI5P4K alpha inh | KDM4E inh
COc1cc(OC)cc(-c2n[nH]c(=S)n2-c2ccc3c(c2)OCO3)c1 | -3% | 8% | 20µM* | -11% | 2 | u
S=c1[nH]nc(-c2cc(-c3ccccc3)n[nH]2)n1/N=C/c1ccc(Br)s1 | u | u | u | 56µM* | -13 | -14%
O=c1[nH]c(=S)c2[nH]c(=S)n(-c3ccccc3)c2[nH]1 | u | x | 20µM* | x | -84* | x
C[C@H](CCC(=O)O)[C@H]1CC[C@@H]2[C@H]3CC[C@H]4C[C@@H](O)CC[C@@]4(C)[C@H]3CC[C@]21C | x | x | x | x | x | -1%[25.5 µM]
Cc1ccc2cc(C=O)c(Cl)nc2c1 | 82% | x | -25% | -3% | -11 | 6%
Cn1c(SCC(=O)NN2C(=O)NC(C)(c3ccccc3)C2=O)nnc1-c1ccncc1 (configuration not stated) | 8% | -2% | -16% | x | -4 | x
O=C(CN1CCC(C(=O)c2ccc(F)cc2)CC1)Nc1ccc(F)cc1 | 38% | 1% | -9% | -2% | 5 | 11%
Cc1cc(N)ccc1N1CCCC1 | 50µM* | -14% | 20µM* | 45µM* | -72* | -28%
CCN(C(=O)c1coc(=O)c(Br)c1)c1ccc2c(c1)OCO2 | -26% | u | 50µM* | 50µM* | x | u
C[C@]12CCC[C@H](O1)c1c(cc3c(c1O)C(=O)c1c(O)cc(O)cc1C3=O)O2 | u | x | 35µM* | x | -19 | x
COc1cccc(CN2CCN(C(c3ccccc3)c3ccccc3)CC2)c1O | u | -6% | 50µM* | 35µM* | 2 | x
Cc1c(C(=O)OC2CCCCC2)[nH]c2c1C(=O)CC(c1ccc(C(C)(C)C)cc1)C2 (configuration not stated) | 14% | x | -3% | -4% | x | x
Cn1c(SCC(=O)N2CCCC2)nc2cccnc21 | 31% | -2% | 8% | -22% | 1 | -4%
COc1ccc(CN2C(=O)c3cccnc3C2Nc2ccc(C)cc2)cc1 (configuration not stated) | -19% | x | -11%[57.1 µM] | u | -7 | u
Cc1ccc(S(=O)(=O)N2CCN(C(=O)COC(=O)CNC(=O)c3ccccc3)CC2)c(C)c1 | 10% | u | -16% | 4% | -1 | x
Cc1ccc2nc(N3C(=O)C(O)=C(C(=O)c4ccc(C)o4)C3c3ccc(O)cc3)sc2c1 (configuration not stated) | -10% | u | -46% | u | -58* | x
CCCCC/C=C\C/C=C\C/C=C\C/C=C\CCCC(=O)O[C@H](COCCCCCCCCCCCCCCCC)COP(=O)([O-])OCC[N+](C)(C)C | x | x | x | x | x | -24%
COCCNC(=O)CN(C(=O)CCC(=O)Nc1cc(C)on1)c1cccc(C)c1C | -11% | -1% | 79µM* | -5% | -7 | 6%
C=CCOn1c(=O)c(-c2ccc(C)cc2)[n+]([O-])c2ccccc21 | 30% | x | -9% | 0% | -8 | x
C=CCc1cc(C)ccc1OCCOCCN1CCN(C)CC1 | u | -14% | 7.9µM* | 50µM* | -1 | x
Cc1ccc(SCC(Cc2ccccc2)N2CCN(C)CCC2=O)cc1 (configuration not stated) | 15% | x | -27% | x | x | x
O=C(O)c1ccc2c(c1)C(=O)N([C@]1(C(=O)O)C[C@H]1c1ccccc1)C2=O | x | 10% | -21% | 1% | x | x
COc1cc(/C=C2/C(=O)NN(c3ccc(Cl)c(Cl)c3)C2=O)cc([N+](=O)[O-])c1O | u | x | 16µM* | 40µM* | -88* | x
Cc1ccccc1C1=CCN(c2ncc(NC(=O)c3ccc(Cl)cc3)cc2C(=O)O)CC1 | u | x | 79µM* | 50µM* | x | x
COc1cccc(/C=N/NC(=O)Cn2ccnc2C)c1 | 18% | -1% | -10% | -5% | 1 | -16%
SMILES | HP1b binding inh | L3MBTL1 inh | JMJD2A Tudor inh | BAZ2B inh | PI5P4K alpha inh | KDM4E inh
COc1cc(-c2noc(C)c2C(=O)NCCc2c[nH]c3ccccc23)cc(OC)c1OC | 14% | 0% | u | 50µM* | 1 | x
O=C(C1CCCCC1)N1CCN(c2ccccc2F)CC1 | 36% | x | -9%[57.1 µM] | 12% | -9 | -5%
COc1ccc2cc(CNc3ccc(C)cc3)c(=O)n(CC(=O)Nc3cccc(Cl)c3C)c2c1 | 50% | x | 5% | -2% | x | x
Cc1ccc(-n2sc3ccccc3c2=O)cc1S(=O)(=O)N1CCCCC1 | u | -16% | 7.9µM* | 5.6µM* | -111* | 11µM*
CSc1nc2[nH]c(=O)n(O)c(=O)c2n1Cc1ccccc1 | -15% | x | 3.2µM* | x | u | x
COC(=O)c1ccc(OCC2c3cc(OC)c(OC)cc3CCN2C(=O)COc2ccc(Cl)cc2)cc1 (configuration not stated) | -12% | x | -27% | -10% | x | x
Cc1ccccc1CSc1nc2c(sc3ccccc32)c(=O)n1CCCC(=O)NCCCOC(C)C | 45% | x | -2% | -12% | x | x
COc1cc(NS(=O)(=O)c2ccc(C)cc2)c2ncccc2c1 | 77% | 9% | -7% | 11% | 1 | 6%
CC1=NN(c2ccccc2)C(=O)/C1=C\c1cc(C)n(C)c1C | -17% | u | -24% | u | 2 | -24%
Cc1ccc(C(=O)N/C(=C\c2ccco2)C(=O)NCCCn2ccnc2)cc1 | 20% | u | 22µM* | 7.9µM* | -2 | 5%
O=C(Oc1cccc2cccnc12)c1ccco1 | 28% | -9% | -17% | 71µM* | 5 | u
Cc1ccc(OCCCNC2CCCC2)cc1 | -20% | 8% | 22µM* | u | -3 | u
O=C(O)c1ccccc1-c1ccc(/C=C2\SC(=O)N(c3ccccc3)C2=O)o1 | 15% | -28% | -15% | u | -1 | x
CCCCOc1cccc(C(=O)Nc2sc3c(c2C(=O)OCC)CCCC3)c1 | 89% | x | 11% | 19% | x | x
COc1cccc(CNCc2ccc(SC)cc2)c1OC | u | 5% | 13µM* | u | x | 8%
O=C(NNS(=O)(=O)c1ccc([N+](=O)[O-])cc1)c1ccc([N+](=O)[O-])cc1 | u | x | 1.3µM* | -19% | 13 | x
O=C1N=c2ccccc2=C1c1sc(Nc2ccc(O)cc2)nc1O | 21% | x | u | 56µM* | -65* | 1%
COc1ccc(C(C(=O)OCCN(C)C)c2ccccc2)cc1 (configuration not stated) | 26% | 2% | -11% | 3% | 5 | 2%
Cc1ccccc1NC(=O)CSC1=Nc2ccccc2C2=NC(Cc3ccccc3)C(=O)N12 (configuration not stated) | 29% | x | -3% | -15% | x | x
CCn1c(-c2cc(-c3ccc(C)c(C)c3)nc3ccccc23)n[nH]c1=S | x | -24% | x | u | x | u
CCn1nc(C(=O)OCC(=O)c2ccc3c(c2)OCCO3)c2ccccc2c1=O | -2% | -8% | 50µM* | -23% | -8 | -18%
O=C1/C(=C/c2cccnc2)SC(=S)N1CCc1ccccc1 | 12% | -29% | -28% | 10µM* | 5 | -8%
COc1ccc(C(Nc2ccccn2)c2oc(CO)cc(=O)c2O)cc1 (configuration not stated) | u | -4% | 8.9µM* | u | -22 | u

High-throughput results: PubChem BioAssay, National Center for Advancing Translational Sciences (NCATS)
